PubChem BioAssay (Tox21)
Records with an inconclusive call do not appear. The source made the active and inactive calls. Unless noted, calls come from the whole dose curve.

Key:
[1] = Nuclear factor erythroid 2-related factor 2/antioxidant responsive element (Nrf2/ARE) small molecule agonists: qHTS cell viability counter screen in human keratinocytes (AID 1919968; active = well fitted curve in the direction sought with a large enough effect in the repeat runs; an effect the other way counts as inactive or inconclusive; note: nearly all actives have a fitted effect of over 55% in size)
Method in brief: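 Fluorescence read-out from CellTiter-Fluor after 1 h at 37 C. Wells held HaCaT-derived ARE-luciferase reporter cells (1,500/well) treated 23 h with DMSO-dissolved compounds. Run in the same wells as the luciferase agonist read.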

[2] = Nuclear factor erythroid 2-related factor 2/antioxidant responsive element (Nrf2/ARE) small molecule agonists: luciferase reporter gene qHTS assay in human keratinocytes (AID 1919969); note: nearly all actives have a fitted effect of over 35% in size; note: potency is the fitted concentration of half-maximal effect
[3] = biological target: Gonadotropin-releasing hormone receptor (Homo sapiens) (UniProt P30968); assay: Human gonadotropin-releasing hormone receptor (GnRHR) small molecule agonists, calcium flux assay in GnRHR-HEK293 cells (AID 1920063); note: nearly all actives have a fitted effect of over 35% in size; note: potency is the fitted concentration of half-maximal effect
Gonadotropin-releasing hormone receptor (Homo sapiens), sequence (P30968 whole entry, looked up): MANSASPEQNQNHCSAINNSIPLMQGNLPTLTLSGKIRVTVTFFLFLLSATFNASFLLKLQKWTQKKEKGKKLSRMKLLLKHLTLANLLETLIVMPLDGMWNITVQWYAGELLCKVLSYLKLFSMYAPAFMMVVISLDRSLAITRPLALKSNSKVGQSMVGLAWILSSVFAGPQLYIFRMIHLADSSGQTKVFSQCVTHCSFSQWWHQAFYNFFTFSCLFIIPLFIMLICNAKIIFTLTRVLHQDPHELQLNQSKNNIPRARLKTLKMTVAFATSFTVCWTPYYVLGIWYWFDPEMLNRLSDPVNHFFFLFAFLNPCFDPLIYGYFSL
Method in brief: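 Calcium-dye fluorescence, Ex/Em=480/540, recorded every 1 sec over 3 min after compound addition to GnRHR-HEK293 cells. Cells had been seeded 18 hours earlier and dye-loaded for 1 hour at 37 C. Fifteen concentrations, triplicates.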

[4] = biological target: KiSS-1 receptor (Homo sapiens) (UniProt Q969F8); assay: Human kisspeptin (KISS1R) small molecule agonists, calcium flux assay in KISS1R-HEK293 cells (AID 1920064; active = well fitted curve in the direction sought with a large enough effect in the repeat runs; an effect the other way counts as inactive or inconclusive)
KiSS-1 receptor (Homo sapiens), sequence (Q969F8 whole entry, looked up): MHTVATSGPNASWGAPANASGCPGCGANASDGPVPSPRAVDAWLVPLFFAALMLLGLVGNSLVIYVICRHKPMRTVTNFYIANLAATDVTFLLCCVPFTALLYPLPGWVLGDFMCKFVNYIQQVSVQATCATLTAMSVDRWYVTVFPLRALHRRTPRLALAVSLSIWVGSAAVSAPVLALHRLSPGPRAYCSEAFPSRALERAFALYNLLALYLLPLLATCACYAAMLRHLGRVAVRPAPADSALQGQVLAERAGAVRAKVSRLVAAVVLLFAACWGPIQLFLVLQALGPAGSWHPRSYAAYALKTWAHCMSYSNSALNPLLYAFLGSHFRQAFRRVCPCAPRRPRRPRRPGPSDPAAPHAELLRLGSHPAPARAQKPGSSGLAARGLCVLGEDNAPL
Method in brief: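 Calcium flux read-out: kinetic fluorescence at Ex/Em=480/540, 1 s intervals over 3 min, after pin-tool compound addition to dye-loaded KISS1R-HEK293 cells. Fifteen concentrations, triplicates.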

[5] = G protein-coupled receptor (GPCR) small molecule agonists, calcium flux assay: HEK293 wild type cell line counter screen (AID 1920065)
Method in brief: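 Agonist mode; 18 h seeding at 37 C, 1 h dye load at 37 C; compounds pinned from DMSO, ATP as positive control; kinetic fluorescence 480/540 nm, 3 min, 1 s reads; 15 concentrations, triplicate.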

[6] = p53 small molecule agonists, cell-based qHTS assay with human liver microsomes (AID 1963577)
Method in brief: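 Compounds act here after metabolic activation: human liver microsomes and NADPH, both at 0.5 mg/mL final, were co-added to p53RE-bla cells. Incubation ran 16 h at 37 C, followed by LiveBLAzer detection.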

[7] = p53 small molecule agonists, cell-based qHTS assay with rat liver microsomes (AID 1963578)
Method in brief: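 Read-out is beta-lactamase reporter fluorescence (LiveBLAzer, 2 h, room temperature, dark) in p53RE-bla cells treated 16 h at 37 C with compound, rat liver microsomes and NADPH, both 0.5 mg/mL final.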

[8] = p53 small molecule agonists, cell-based qHTS assay with human liver microsomes: qHTS cell viability counter screen (AID 1963579); note: nearly all actives have a fitted effect of over 45% in size
Method in brief: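 Cells carrying the p53 response-element beta-lactamase reporter are treated for 16 h at 37 C with test compounds in the presence of human liver microsomes and NADPH (both 0.5 mg/mL final); ATP-based CellTiter-Glo luminescence then reports viability.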

[9] = p53 small molecule agonists, cell-based qHTS assay with rat liver microsomes: qHTS cell viability counter screen (AID 1963580); note: nearly all actives have a fitted effect of over 45% in size
Method in brief: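 Luminescent ATP readout (CellTiter-Glo, 30 min at room temperature) reports viability of p53RE-bla HCT-116 cells after 16 h at 37 C with test compounds under metabolic activation by rat liver microsomes and NADPH at 0.5 mg/mL final each.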

[10] = p53 small molecule agonists, cell-based qHTS assay: qHTS cell viability counter screen (AID 1963581); note: nearly all actives have a fitted effect of over 45% in size
Method in brief: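 Cytotoxicity read-out: ATP-based luminescence (CellTiter-Glo, 30 min RT) measured in the same wells as the p53 reporter assay, HCT-116 p53RE-bla cells, 16 h compound exposure at 37 C.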

[11] = p53 small molecule agonists, cell-based qHTS assay (AID 1963582; active = well fitted activation curve with a large enough effect in the signal ratio in the repeat runs, not every such curve was filed as active; the % refers to the signal ratio; note: potency is the fitted concentration of half-maximal effect)
Method in brief: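 Fluorescence intensity read-out of a beta-lactamase reporter under a p53 response element. Cells were exposed to DMSO-dissolved compounds for 16 h at 37 C, then developed with FRET substrate for 2 h at RT.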

[12] = biological target: 5-hydroxytryptamine receptor 2A (Homo sapiens) (UniProt P28223); assay: 5-hydroxytryptamine receptor 2A (HTR2A) small molecule antagonists, cell-based qHTS assay (AID 1963586); note: nearly all actives have a fitted effect of over 45% in size
5-hydroxytryptamine receptor 2A (Homo sapiens), sequence (P28223 whole entry, looked up): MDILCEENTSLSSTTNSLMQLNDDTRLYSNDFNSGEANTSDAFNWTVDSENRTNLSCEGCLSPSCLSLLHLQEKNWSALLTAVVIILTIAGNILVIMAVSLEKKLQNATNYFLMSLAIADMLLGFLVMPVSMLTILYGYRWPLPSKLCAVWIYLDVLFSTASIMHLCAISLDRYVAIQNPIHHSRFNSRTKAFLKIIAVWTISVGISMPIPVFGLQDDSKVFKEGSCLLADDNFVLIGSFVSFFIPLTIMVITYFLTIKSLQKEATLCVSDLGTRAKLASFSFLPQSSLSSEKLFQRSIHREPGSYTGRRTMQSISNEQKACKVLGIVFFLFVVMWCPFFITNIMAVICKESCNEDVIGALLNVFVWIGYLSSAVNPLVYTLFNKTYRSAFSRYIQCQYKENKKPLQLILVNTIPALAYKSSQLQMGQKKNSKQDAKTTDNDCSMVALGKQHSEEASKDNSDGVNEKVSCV
Method in brief: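 CHO cells stably expressing human HTR2A were plated for 18 h at 37 C, then loaded with calcium dye for 1 h. Compounds were preincubated 5 min at room temperature before DOI (4 nM solution) was added. Kinetic fluorescence was read for 3 min.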

[13] = biological target: 5-hydroxytryptamine receptor 2A (Homo sapiens) (UniProt P28223); assay: 5-hydroxytryptamine receptor 2A (HTR2A) small molecule agonists, cell-based qHTS assay (AID 1963587); note: nearly all actives have a fitted effect of over 30% in size
Method in brief: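 HTR2A-CHO cells, plated 18 h at 37 C/5% CO2, dye-loaded 1 h at 37 C; compounds in DMSO added by pin tool (agonist mode). Intracellular calcium flux read as kinetic fluorescence on FDSS over 2 min at 1 s intervals.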

[14] = biological target: Muscarinic acetylcholine receptor M1 (Homo sapiens) (UniProt P11229); assay: Cholinergic receptor muscarinic 1 (CHRM1) small molecule antagonists, cell-based qHTS assay (AID 1963588); note: nearly all actives have a fitted effect of over 40% in size
Muscarinic acetylcholine receptor M1 (Homo sapiens), sequence (P11229 whole entry, looked up): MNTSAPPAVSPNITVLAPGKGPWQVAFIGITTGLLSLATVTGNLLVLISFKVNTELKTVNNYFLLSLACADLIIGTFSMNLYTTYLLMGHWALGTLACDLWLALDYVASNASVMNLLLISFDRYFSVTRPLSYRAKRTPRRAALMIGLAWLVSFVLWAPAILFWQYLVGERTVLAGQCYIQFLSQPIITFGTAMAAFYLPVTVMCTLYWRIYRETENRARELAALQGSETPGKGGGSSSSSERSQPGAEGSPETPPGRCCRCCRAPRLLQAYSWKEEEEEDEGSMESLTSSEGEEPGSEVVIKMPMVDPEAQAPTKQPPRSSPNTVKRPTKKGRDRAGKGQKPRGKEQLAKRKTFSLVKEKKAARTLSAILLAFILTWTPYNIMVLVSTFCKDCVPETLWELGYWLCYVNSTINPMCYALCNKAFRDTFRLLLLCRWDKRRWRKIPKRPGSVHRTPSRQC
Method in brief: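 Compounds were tested at 15 concentrations in three independent runs. Dye-loaded CHRM1-CHO cells were exposed 5 min at room temperature before stimulation by acetylcholine added at 50nM. Intracellular calcium was read kinetically on FDSS for 3 min.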

[15] = cAMP Responsive Elements (CRE) small molecule agonists, cell-based qHTS assay (AID 1963590)
Method in brief: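 Beta-lactamase reporter readout: LiveBLAzer B/G FRET substrate, 2 h at room temperature, added after 3 h compound treatment of CRE-bla HEK 293T cells at 37 C/5% CO2.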

[16] = cAMP Responsive Elements (CRE) small molecule antagonists, cell-based qHTS assay (AID 1963591; active = well fitted inhibition curve with a large enough effect in the signal ratio in the repeat runs, not every such curve was filed as active; the % refers to the signal ratio)
Method in brief: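 HEK293T CRE-bla; 18 h preincubation; compound pin-transfer; NKH477 0.25 uM final, 3 h, 37 C; LiveBLAzer FRET substrate 2 h RT.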

[17] = biological target: D(2) dopamine receptor (Homo sapiens) (UniProt P14416); assay: Dopamine D2 receptor (DRD2) small molecule antagonists, cell-based qHTS assay (AID 1963595; active = well fitted inhibition curve with a large enough effect in the signal ratio in the repeat runs, with a control signal flat; the % refers to the signal ratio)
D(2) dopamine receptor (Homo sapiens), sequence (P14416 whole entry, looked up): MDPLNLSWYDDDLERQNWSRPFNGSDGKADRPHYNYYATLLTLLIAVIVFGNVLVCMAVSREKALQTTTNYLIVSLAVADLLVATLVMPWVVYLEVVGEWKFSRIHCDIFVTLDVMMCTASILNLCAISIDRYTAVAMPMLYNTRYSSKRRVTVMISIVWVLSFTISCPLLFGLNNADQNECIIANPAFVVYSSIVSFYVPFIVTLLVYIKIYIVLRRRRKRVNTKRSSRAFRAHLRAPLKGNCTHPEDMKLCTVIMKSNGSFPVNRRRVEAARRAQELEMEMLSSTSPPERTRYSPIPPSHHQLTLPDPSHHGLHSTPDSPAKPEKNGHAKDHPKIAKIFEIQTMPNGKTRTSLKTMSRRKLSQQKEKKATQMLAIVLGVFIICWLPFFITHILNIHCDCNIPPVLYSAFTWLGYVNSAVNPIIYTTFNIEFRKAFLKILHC
Method in brief: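 HTRF cAMP read-out at 665 and 620 nm emission (340 nm excitation). Antagonist mode: compounds were tested against 12 nM quinpirole in DRD2-HEK293 cells, with 200 nM NKH477 raising cAMP and 0.1 mM Ro20-1724 blocking its breakdown.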

[18] = biological target: Muscarinic acetylcholine receptor M1 (Homo sapiens) (UniProt P11229); assay: Cholinergic receptor muscarinic 1 (CHRM1) small molecule agonists, cell-based qHTS assay (AID 1963589); note: nearly all actives have a fitted effect of over 35% in size; note: potency is the fitted concentration of half-maximal effect
Method in brief: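 Calcium flux read-out: kinetic fluorescence at 1 sec intervals after pin-tool compound addition to dye-loaded CHRM1-CHO cells (human M1). Agonist mode; 15 concentrations tested in triplicate independent runs.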

[19] = biological target: Beta-2 adrenergic receptor (Homo sapiens) (UniProt P07550); assay: Adrenergic beta2 receptor (ADRB2) small molecule antagonists, cell-based qHTS assay (AID 1963592); note: series mostly up to about 92 µM; nearly all actives have a fitted effect of over 50% in size
Beta-2 adrenergic receptor (Homo sapiens), sequence (P07550 whole entry, looked up): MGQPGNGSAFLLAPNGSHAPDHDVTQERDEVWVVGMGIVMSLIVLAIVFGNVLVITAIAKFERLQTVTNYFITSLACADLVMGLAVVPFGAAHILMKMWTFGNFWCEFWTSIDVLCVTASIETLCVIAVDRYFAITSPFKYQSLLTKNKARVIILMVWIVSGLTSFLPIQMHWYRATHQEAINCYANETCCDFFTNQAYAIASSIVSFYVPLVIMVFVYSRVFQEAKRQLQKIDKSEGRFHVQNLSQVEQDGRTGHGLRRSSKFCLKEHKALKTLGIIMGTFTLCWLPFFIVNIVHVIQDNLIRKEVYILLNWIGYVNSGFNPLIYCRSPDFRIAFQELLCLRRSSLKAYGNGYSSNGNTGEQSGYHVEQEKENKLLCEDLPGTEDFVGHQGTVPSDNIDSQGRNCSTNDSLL
Method in brief: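 Assay format: CHO-ADRB2 cells, 18-20hr seeding at 37C/5% CO2, then compound plus 1nM isoproterenol agonist mix for 0.5hr RT. Homogeneous time-resolved fluorescence cAMP detection after 1hr, expressed as 665/615 nm ratio.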

[20] = biological target: D(2) dopamine receptor (Homo sapiens) (UniProt P14416); assay: Dopamine D2 receptor (DRD2) small molecule agonists, cell-based qHTS assay (AID 1963594); note: nearly all actives have a fitted effect of over 35% in size
Method in brief: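 HEK293 cells stably expressing DRD2 were cultured 24 h at 37 C, then given Ro20-1724 (0.1 mM final) and compounds for 10 min at room temperature. NKH477 (200nM) was then added for 30 min. cAMP was read by HTRF.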
% is set by controls: 0 for no effect and ±100 for the full control effect.

O=C1OC(OC(=O)c2cccnc2Nc2cccc(C(F)(F)F)c2)c2ccccc21 (centres undefined)
active: Potency [2] 13300 nM
inactive: Potency [1] | Potency [3] | outcome [4] | outcome [5] | Potency [6] | Potency [7] | Potency [8] | Potency [9] | Potency [10] | Potency [11] | Potency [12] | Potency [13] | Potency [14] | Potency [15] | Potency [16] | Potency [17]

Cc1ccsc1C(=CCCN1CCC[C@@H](C(=O)O)C1)c1sccc1C
inactive: Potency [1] | Potency [2] | Potency [3] | outcome [4] | outcome [5] | Potency [6] | Potency [7] | Potency [8] | Potency [9] | Potency [10] | Potency [12] | Potency [13] | Potency [14] | Potency [18] | Potency [19] | Potency [20] | Potency [17]
active: Potency [11] 500 nM

CCOC(=O)C1CC(=O)C(=C(O)C2CC2)C(=O)C1 (centres undefined)
inactive: Potency [1] | Potency [2] | Potency [3] | outcome [4] | outcome [5] | Potency [6] | Potency [7] | Potency [8] | Potency [9] | Potency [10] | Potency [11] | Potency [12] | Potency [13] | Potency [14] | Potency [18] | Potency [16] | Potency [17]

O=C(OCCCCCOC(=O)c1ccccc1)c1ccccc1
inactive: Potency [1] | Potency [2] | Potency [3] | outcome [4] | outcome [5] | Potency [6] | Potency [7] | Potency [8] | Potency [9] | Potency [10] | Potency [11] | Potency [12] | Potency [13] | Potency [14] | Potency [19] | Potency [20] | Potency [17]

O=C(COCCOCCOCC(=O)Nc1c(I)cc(I)c(C(=O)O)c1I)Nc1c(I)cc(I)c(C(=O)O)c1I
inactive: Potency [1] | Potency [2] | Potency [3] | outcome [4] | outcome [5] | Potency [6] | Potency [7] | Potency [8] | Potency [9] | Potency [10] | Potency [11] | Potency [12] | Potency [13] | Potency [18] | Potency [15] | Potency [16] | Potency [19] | Potency [17]

CCc1nccnc1CC
inactive: activity change, negative = cytotoxicity [1] 5.52% [at 19 µM] | activity, positive = activation [2] 0.453% [at 19 µM] | activity change [3] -0.658% [at 11.8 µM, active compounds read high] | activation [4] 1.62% [at 15.8 µM] | activation [5] -0.595% [at 11.8 µM] | activation [6] 3.14% [at 13.5 µM] | activation [7] 1.15% [at 13.6 µM] | activity change, negative = cytotoxicity [8] -2.07% [at 13.5 µM] | activity change, negative = cytotoxicity [9] -5.78% [at 13.5 µM] | activity change, negative = cytotoxicity [10] 1.59% [at 13.5 µM] | activation [11] 3.48% [at 13.5 µM] | activity, negative = inhibition [12] -8.77% [at 12.7 µM] | activation [13] 3.43% [at 15.9 µM] | activation [15] 0.766% [at 19 µM] | activity change, negative = inhibition [16] -3.19% [at 18.9 µM] | activity change, negative = inhibition [19] -4.86% [at 19 µM] | activation [20] -2.33% [at 19 µM] | activity change, negative = inhibition [17] -10.9% [at 18.9 µM]

C=CC(=O)OCC[N+](C)(C)C
inactive: Potency [1] | Potency [2] | outcome [4] | outcome [5] | Potency [6] | Potency [7] | Potency [8] | Potency [9] | Potency [10] | Potency [11] | Potency [12] | Potency [13] | Potency [15] | Potency [16] | Potency [20] | Potency [17]
active: Potency [3] 438 nM | Potency [18] 43.8 nM

C=CC(C)C#N (centres undefined)
inactive: Potency [1] | Potency [2] | Potency [3] | outcome [4] | outcome [5] | Potency [6] | Potency [7] | Potency [8] | Potency [9] | Potency [10] | Potency [11] | Potency [12] | Potency [13] | Potency [18] | Potency [15] | Potency [16] | Potency [19] | Potency [20] | Potency [17]

CC(C)(C)c1cc(C=O)cc(C(C)(C)C)c1O
inactive: Potency [1] | Potency [2] | Potency [3] | outcome [4] | outcome [5] | Potency [6] | Potency [7] | Potency [8] | Potency [9] | Potency [10] | Potency [11] | Potency [12] | Potency [13] | Potency [18] | Potency [15] | Potency [16] | Potency [19] | Potency [20] | Potency [17]

CCCCCC(C)N (centres undefined)
inactive: Potency [1] | Potency [2] | Potency [3] | outcome [4] | outcome [5] | Potency [6] | Potency [7] | Potency [8] | Potency [9] | Potency [10] | Potency [11] | Potency [12] | Potency [13] | Potency [15] | Potency [16] | Potency [19] | Potency [20] | Potency [17]

Cn1cccc1
inactive: Potency [1] | Potency [2] | Potency [3] | outcome [4] | outcome [5] | Potency [6] | Potency [7] | Potency [8] | Potency [9] | Potency [10] | Potency [11] | Potency [12] | Potency [13] | Potency [18] | Potency [15] | Potency [16] | Potency [20]

COc1cccc(O)c1O
active: Potency [2] 28400 nM
inactive: Potency [1] | Potency [3] | outcome [4] | outcome [5] | Potency [6] | Potency [7] | Potency [8] | Potency [9] | Potency [10] | Potency [11] | Potency [12] | Potency [13] | Potency [18] | Potency [15] | Potency [19]

CC(C)C(=O)OCC(C)(C)C(O)C(C)C (centres undefined)
inactive: Potency [1] | Potency [2] | Potency [3] | outcome [4] | outcome [5] | Potency [6] | Potency [7] | Potency [8] | Potency [9] | Potency [10] | Potency [11] | Potency [12] | Potency [13] | Potency [18] | Potency [15] | Potency [16] | Potency [19] | Potency [20] | Potency [17]

CCCCN(CCCC)C(C(N)=O)c1ccc(OC)cc1 (centres undefined)
inactive: Potency [1] | Potency [2] | Potency [3] | outcome [4] | outcome [5] | Potency [6] | Potency [7] | Potency [8] | Potency [9] | Potency [10] | Potency [11] | Potency [12] | Potency [13] | Potency [18] | Potency [15] | Potency [19] | Potency [20] | Potency [17]
